This passage reports inhibition results from PubChem BioAssay AID488857 (Sanford-Burnham Center for Chemical Genomics, 2010).

The term inhibition denotes the relative decrease from the control value, in per cent.

The campaign covered roughly 1,400 compounds. About 560 (40%) were called active.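 The calls were made as follows: active = mean inhibition over duplicate tests at 10 µM above 50%; inactive = the rest.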 So high a share suggests a set chosen from earlier hits. Some of the results follow.

The nature of this assay: ASC/caspase-1 reporter retest in S. cerevisiae at one dose, specificity check for NALP1 project (AID 488857). As to conditions: S. cerevisiae ASC/Caspase-1, beta-galactosidase luminescence, 24 h; at 10 µM; stronger effect = higher value.
For `CSc1ccc(/C=C/C(=O)c2ccc(NC(C)=O)cc2)cc1`, the inhibition was 75.5% (active).
For `Cc1cc(C(C)(C)C)cc(S(=O)(=O)Nc2ccc(O)c(C(=O)O)c2)c1C`, the inhibition was 27.8% (inactive).
For the compound `COc1cccc(CNC(=O)CSc2ccc(-c3ccncc3)nn2)c1`, the inhibition is 27.2% (inactive).
With `COc1ccc(C(=O)O/N=C(\N)Cc2ccc(Cl)cc2Cl)cc1OC`, the inhibition is 72.4% (active).
`CCOc1ccc(N2C(=O)CC(N)C2=O)cc1` (configuration not stated): the inhibition was 70% (active).
With `CCOC(=O)Nc1cccc(Nc2ccccc2)c1`, the inhibition is 59.8% (active).
Regarding `O=C(COC(=O)C1(c2ccccc2F)CCCC1)N1CCOCC1`, the inhibition was 27.1% (inactive).
`Cc1sc2nc(SCC(=O)NCc3ccco3)n(Cc3ccccc3)c(=O)c2c1C`: the inhibition is 23.5% (inactive).
Take `COC(=O)c1ccccc1NC(=O)C1CCCN(S(=O)(=O)c2ccc(OC)cc2)C1` (configuration not stated): the inhibition is 76.4% (active).
The result for `N/C(Cc1cccs1)=N\OC(=O)COc1ccccc1Cl` reads 59.1% (active); that for `c1ccc(-c2c(-c3ccccc3)n(Cc3ccco3)c3ncnc(NCCCn4ccnc4)c23)cc1`, 46.7% (inactive); that for `CCOC(=O)c1cccnc1SCC(=O)NCc1ccccc1`, 54.2% (active).
The result for `CCc1ccc(C(=O)NCc2ccc(Cl)cc2Cl)cc1` reads 49.6% (inactive).
As for `O=C(N/N=C\c1cccc([N+](=O)[O-])c1O)C1COc2ccccc2O1` (configuration not stated), the figure is 81.3% (active).
On to `O=C(Nc1ccc(Br)c(Cl)c1)C1CC1`, for which the inhibition is 51% (active).
On to `Cc1cccc(NCc2nc3ccccc3n2C)c1`, for which the inhibition is 74% (active).
The result for `CC(C)Oc1ccc2c(=O)c(-c3ccccc3)coc2c1` reads 73.6% (active).
Turning to `Cc1ccc(C(C[N+](=O)[O-])c2c(N)n(C)c(=O)n(C)c2=O)cc1` (configuration not stated), the inhibition is 98.2% (active).
For the compound `CS(=O)(=O)c1nc(-c2ccco2)cc(C(F)(F)F)n1`, the inhibition was 90.7% (active).
Regarding `CCOC(=O)C[N+](CC)(CC)CC#Cc1ccccc1`, the inhibition was 5.45% (inactive).
On to `CCOC(=O)c1nc(C)sc1-c1ccnn1S(=O)(=O)c1ccc(C)cc1`, for which the inhibition was 45.4% (inactive).
On to `CCCCCCCCNC(C)C(O)c1ccc(SC(C)C)cc1` (configuration not stated), for which the inhibition was 38.9% (inactive).
As to `COC1=C(Nc2ccccc2)C(=O)c2ccccc2C1=O`, the inhibition is 26.2% (inactive).
Turning to `Cc1cc(C)c([C@@H]2C[C@H]3CN(C4CCCC4)C(=O)[C@]34CCCN24)c(-n2cccn2)c1`, the inhibition is 36.2% (inactive).
Regarding `N/C(Cc1ccc(Cl)cc1Cl)=N\OC(=O)c1cccs1`, the inhibition is 53.2% (active).
As for `COc1cccc(N2C(=O)C(O)=C(C(C)=O)C2c2ccc(OC)c(OC)c2)c1` (configuration not stated), the figure is 31% (inactive).
Regarding `O=C(O)C1C2C=CC(C2)C1C(=O)NCc1ccc(Cl)c(Cl)c1` (configuration not stated), the inhibition was 45.9% (inactive).
As for `COCCCNCCOc1ccc(C(C)(C)c2ccccc2)cc1`, the inhibition was 64.7% (active).
The result for `COC(=O)N/N=C(\C)c1ccc2ccccc2c1OC(F)F` reads 62.3% (active).
`CCN(CC)c1ccc(/C=C2/SC(=O)N(C(C)C)C2=O)o1`: the inhibition was 71% (active).
The result for `O=C(NCc1cccnc1)C1CCN(S(=O)(=O)c2cccnc2)CC1` reads 42.8% (inactive); that for `Brc1cccc(OCCCCN2CCCCC2)c1`, 53.8% (active); that for `CN(C#N)c1nc(Cl)nc(Nc2cccc(Cl)c2)n1`, 28.1% (inactive).
As to `CCC(=O)N1CCc2cc(S(=O)(=O)N3CCc4ccccc43)ccc21`, the inhibition was 37% (inactive).
As for `CCOP(=O)(C1=C(O)C(=O)C(C(C)(C)C)=CC1=O)c1ccccc1` (configuration not stated), the figure is 38.8% (inactive).
As to `Cc1ccc(C(=O)c2no[n+]([O-])c2C(=O)c2ccc(C)cc2)cc1`, the inhibition is 77.2% (active).
As for `C=C1SC(Nc2c(C)cccc2C)=NC12CCCCC2`, the inhibition was 47.3% (inactive).
On to `O=C(Nc1ccc2nc3n(c(=O)c2c1)CCCC3)c1cc([N+](=O)[O-])ccc1F`, for which the inhibition was 79.8% (active).
On to `O=C(NC1=NCCS1)c1ccc(Cl)s1`, for which the inhibition is 53% (active).
As for `COc1ccccc1OCCN1CSC(=S)N(C)C1`, the inhibition is 54.5% (active).
With `Cc1ccc(S(=O)(=O)c2nc(C)oc2NCc2ccccc2)cc1`, the inhibition is 34.9% (inactive).
As to `Cc1ccc2c(Cl)c(C)c(N3CCCCC3)nc2n1`, the inhibition was 74.8% (active).
Consider `COc1cc(C(=O)CCN2CCC(c3ccccc3)C2)cc(OC)c1OC` (configuration not stated), for which the inhibition is 44.2% (inactive).
Turning to `COc1ccc(Nc2cc(C)c3ccc(O)cc3n2)cc1`, the inhibition was 98.1% (active).
In the case of `COc1ccccc1OCCCCN1CCN(c2ccccc2OC)CC1`, the inhibition was 21.9% (inactive).
`COC(=O)CSC1=C(C#N)C(=O)NC(c2ccccc2)S1` (configuration not stated): the inhibition was 39.5% (inactive).
Take `CC(C)c1nc2sc3c(=O)[nH]cnc3c2c2c1CCC2`: the inhibition is 23.9% (inactive).
Consider `Cc1c(Cl)cccc1NC(=O)c1cccc(OC(F)F)c1`, for which the inhibition is 68.8% (active).
The result for `CCc1cccc2c(C(=O)CSc3nncn3-c3ccc(OC)cc3)c[nH]c12` reads 38.1% (inactive); that for `CCc1ccc(C(=O)NC(CC(C)C)C(=O)O)cc1` (configuration not stated), 46.8% (inactive); that for `Cn1cc(S(=O)(=O)N2CCN(c3cccc(C(F)(F)F)c3)CC2)c(=O)n(C)c1=O`, 33.4% (inactive).
Consider `Cc1ccc(C)c(NC(=O)CSc2nnc(-c3ccccc3)o2)c1`, for which the inhibition was 45.4% (inactive).
For `Nc1nc(-c2ccc(Oc3ccccc3)cc2)cs1`, the inhibition was 99.7% (active).
Turning to `CCCc1cc(C(=O)Nc2c(C)n(C)n(-c3ccccc3)c2=O)no1`, the inhibition was 16.9% (inactive).
On to `Cc1ccc(S(=O)(=O)N[C@@H](Cc2ccccc2)C(=O)CCl)cc1`, for which the inhibition is -4.2% (inactive).
On to `CC[n+]1c(/C=C/N(C)c2ccccc2)n(-c2ccccc2)c2ccc(-c3nc4ccccc4s3)cc21`, for which the inhibition was 64.5% (active).
Consider `Fc1ccc(Nc2ccnc(Nc3ccc(F)cc3)n2)cc1`, for which the inhibition was 46.8% (inactive).
As for `CCN(c1ccccc1)S(=O)(=O)c1cc(NC(=O)Nc2ccccc2C#N)ccc1Cl`, the figure is 30.4% (inactive).
Take `Nc1[nH]ncc1N=Nc1ccc(Cl)cc1`: the inhibition is 64.8% (active).
The result for `O=C1CC(c2cccc(Cl)c2)CC(O)=C1C=Nc1cccc(Cl)c1` (configuration not stated) reads 53.5% (active).
As for `Cn1c(=O)c2c(nc(Sc3ncccn3)n2Cc2ccccc2Cl)n(C)c1=O`, the figure is 26.6% (inactive); as for `COc1cc(C2SCC(=O)N2CCCN(C)C)cc(OC)c1OC` (configuration not stated), 23.1% (inactive).
`Cc1cccc(OC(=O)c2cn(C)nc2C(F)(F)F)c1C`: the inhibition is 50.9% (active).
Regarding `CC(C)NCCCCOc1cccc(Br)c1`, the inhibition is 45.5% (inactive).
As for `CC1CCCCN1S(=O)(=O)c1cnc(Cl)c(Br)c1` (configuration not stated), the figure is 59.8% (active); as for `COC1=C(N)C(=O)c2nc(-c3nc(C(=O)O)c(C)c(-c4ccc(OC)c(OC)c4O)c3N)ccc2C1=O`, 29.4% (inactive); as for `Cc1ccc(Nc2nnc(SCC(=O)Nc3ccc(S(=O)(=O)N4CCOCC4)cc3)s2)cc1`, 36% (inactive).
As for `CCOc1ccc(C(=O)C(CCC(CN(C)C)C(=O)c2ccc(OCC)cc2)CN(C)C)cc1` (configuration not stated), the inhibition was 63.5% (active).
For the compound `CCCCNCCOCCOc1ccccc1-c1ccccc1`, the inhibition was 55.2% (active).
In the case of `O=C(CN1CCc2ccccc2C1)NCc1ccco1`, the inhibition is 36.3% (inactive).
As for `Cc1ccc(NC(=O)c2cccc(S(=O)(=O)N(C)c3ccccc3)c2)cc1S(=O)(=O)N1CCOCC1`, the inhibition was 36.1% (inactive).
As to `Cc1ccc(NCC(=O)Nc2c(C)n(C)n(-c3ccccc3)c2=O)cc1S(=O)(=O)N(C)C`, the inhibition was 10.7% (inactive).
In the case of `O=C(c1cc(-c2ccc(O)cc2)on1)N1CCc2ccccc2C1`, the inhibition was 58.4% (active).
The result for `CC1CCc2nc3sc4c(c3c(N)c2C1)CCCC4` (configuration not stated) reads 93.2% (active); that for `CN(C)c1nc(N)nc(CSc2nnnn2-c2ccc(C(=O)O)cc2)n1`, 18.2% (inactive); that for `O=C1C=CC(=O)N1c1ccc(OC(F)F)cc1`, 71% (active).
As for `O=c1ncn(-c2cccc(F)c2)c2ncccc12`, the figure is 35.6% (inactive).
As to `O=C(CN1CCN(c2cccc(Cl)c2)CC1)Nc1ccc(S(=O)(=O)N2CCOCC2)cc1`, the inhibition is 33.4% (inactive).
For `CC1Cc2ccccc2N1CC(=O)Nc1ccc2c(c1)OC(F)(F)O2` (configuration not stated), the inhibition was 29.9% (inactive).
For `COC(=O)N/N=C/c1ccc(OC(=O)c2ccco2)c(OC)c1`, the inhibition is 30.8% (inactive).
Regarding `N=c1n(CC(=O)c2ccc([N+](=O)[O-])cc2)c2ccccc2n1Cc1ccccc1Cl`, the inhibition is 28.8% (inactive).
As to `CN1CCN(C(=O)CSc2nc3c(c(=O)n(C)c(=O)n3C)n2C)CC1`, the inhibition is 31.1% (inactive).
With `COc1ccc2[nH]c(C)c(CCNC(=S)Nc3cc(C)cc(C)c3)c2c1`, the inhibition was 17% (inactive).
As to `CC1(C)Cc2c(c(N3CCOCC3)nc3sc4c(NCCN5CCOCC5)nnnc4c23)CS1`, the inhibition was 37.6% (inactive).
For the compound `CCOC(=O)c1c(C)[nH]c(N=Nc2cccc(C)c2)c1C`, the inhibition is 46.2% (inactive).
Consider `OC(COc1ccc2c(c1)CCC2)CN1CCN(c2ccccc2F)CC1` (configuration not stated), for which the inhibition was 78% (active).
Take `O=C(N1CCN(c2ccccn2)CC1)C(Cl)(Cl)Cl`: the inhibition is 63.7% (active).
Turning to `O=S(=O)(CC(CN1CCCC1)N1CCCC1)c1ccc2ccccc2c1` (configuration not stated), the inhibition was 30.2% (inactive).
`Cc1ccc(Sc2nnc(Cc3ccccc3)c3ccccc23)cc1`: the inhibition was 48.1% (inactive).
The result for `Brc1cccc(OCCN2CCCCC2)c1` reads 49.1% (inactive); that for `COc1cc(-c2nc(C(F)(F)F)c(OC)o2)cc(OC)c1OC`, 44.9% (inactive); that for `COC(=O)c1cc(=O)n(-c2ccccc2)c(=Nc2ccccc2)s1`, 61.7% (active).
`CCOC(=O)NC1(NCc2ccccc2)Oc2ccccc2O1`: the inhibition is 38.3% (inactive).
As to `CCOc1ccc(CNC(=O)c2cc3oc4ccccc4c3n2C)cc1`, the inhibition was 32.7% (inactive).
Regarding `Cc1ccc(C(C[N+](=O)[O-])c2c(C)[nH]n(-c3ccccc3)c2=O)cc1` (configuration not stated), the inhibition was 82.5% (active).
Regarding `CN1CCC(Oc2ccc(Sc3ccccc3)cc2)CC1`, the inhibition is 40.5% (inactive).
Consider `O=S(=O)(Cc1cc(Sc2ccccc2)nc(-c2ccccc2)n1)c1ccccc1`, for which the inhibition is 33.7% (inactive).
Turning to `Nc1c(C(=O)NCc2ccc3c(c2)OCO3)nnn1-c1ccc(OC(F)(F)F)cc1`, the inhibition is 48.9% (inactive).
Take `CCN(C(=O)[C@@H]1CCCN1C(=O)c1cccs1)c1nc2cc(Cl)ccc2s1`: the inhibition is 62.6% (active).
The result for `O=C(NCC1CCCO1)C(c1cccs1)N(Cc1cccs1)C(=O)Cn1nnc(-c2cccs2)n1` (configuration not stated) reads 39.1% (inactive); that for `O=[N+]([O-])c1ccc(N2CCN(C(=S)Nc3ccccc3)CC2)cc1`, 35.5% (inactive); that for `O=[N+]([O-])c1ccc2cn(-c3ccccc3)nc2c1`, 41.1% (inactive).
